Compounds with a hit are over-represented: about 11% of the library has one in this group of screens.
G9a inh: blocks human histone lysine methyltransferase G9a; Potency, µM (highest dose often 102 µM), inactives show top-dose activity, negative = inhibition, most hits filed as inhibitors; actives 8.8% (n = 350,000); G9a H3K9 monomethylation, AlphaScreen, 2 h; also: potency is read from the fitted curve at half-maximal effect; % is scaled to controls: 0 for no effect and ±100 for the full control effect; nearly all actives have a fitted effect of over 75% in size
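Using a bead-based AlphaScreen, monomethylated H3K9 product from 2 h room-temperature reactions (G9a 20 nM, peptide 500 nM, SAM 20 uM) was detected with 0.5 ug/mL rabbit anti-H3K9me1 antibody.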
PI5P4K alpha inh: blocks human PI5P4K alpha kinase activity; AID 652105; PI5P4Kalpha enzyme, ADP-Glo luminescence, 60 min; stronger effect = lower value; max response, %; actives 1.2% (n = 330,000); active = max response of -50% or lower; inconclusive = between -30% and -50%; inactive = -30% or higher; also: value at the top dose of about 77 µM; % is scaled to controls: 0 for no effect and ±100 for the full control effect
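ADP-Glo luminescence end-point read after a 60 min room-temperature kinase reaction of PI5P4Kalpha plus substrate, initiated with ATP at 5 microM final. Buffer: 0.038 M HEPES pH 7.4, EGTA, 0.1% CHAPS, 5% DMSO.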
JMJD2A Tudor inh: JMJD2A Tudor domain (human) inhibition; Potency, µM (titrated, usually from 114 µM), for inactives: at the top dose activity change, negative = inhibition, most hits filed as inhibitors; actives 4.4% (n = 390,000); AlphaScreen JMJD2A-Tudor / H3K4me3 peptide binding; O75164; also: potency is read from the fitted curve at half-maximal effect; % is scaled to controls: 0 for no effect and ±100 for the full control effect; nearly all actives have a fitted effect of over 50% in size
L3MBTL1 block: inhibitors of human L3MBTL1 | Potency, µM (highest dose often 57.1 µM), without a hit: top-dose activity, negative = inhibition, hits mostly inhibitors | AlphaScreen L3MBTL1–H3K9me1 peptide binding | Q9Y468 | actives 0.66% (n = 230,000); also: potency is read from the fitted curve at half-maximal effect; % is scaled to controls: 0 for no effect and ±100 for the full control effect; nearly all actives have a fitted effect of over 60% in size
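First, the protein-peptide complex forms for 30 min at room temperature (L3MBTL1 50 nM, biotinylated H3K9me1 peptide 75 nM). Next, compounds are pin-transferred and incubated 30 min. Finally, AlphaScreen beads are added and read after 30 min.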
BAZ2B block: inhibitors of human BAZ2B bromodomain. AlphaScreen BAZ2B-H3K14Ac peptide displacement. Potency, µM (series often up to 114 µM), for inactives: top-dose activity change, negative = inhibition, hits mostly inhibitors. actives 4.4% (n = 360,000); also: potency is read from the fitted curve at half-maximal effect; % is scaled to controls: 0 for no effect and ±100 for the full control effect; nearly all actives have a fitted effect of over 60% in size
Target sequence (Q9UIF8 whole entry, looked up): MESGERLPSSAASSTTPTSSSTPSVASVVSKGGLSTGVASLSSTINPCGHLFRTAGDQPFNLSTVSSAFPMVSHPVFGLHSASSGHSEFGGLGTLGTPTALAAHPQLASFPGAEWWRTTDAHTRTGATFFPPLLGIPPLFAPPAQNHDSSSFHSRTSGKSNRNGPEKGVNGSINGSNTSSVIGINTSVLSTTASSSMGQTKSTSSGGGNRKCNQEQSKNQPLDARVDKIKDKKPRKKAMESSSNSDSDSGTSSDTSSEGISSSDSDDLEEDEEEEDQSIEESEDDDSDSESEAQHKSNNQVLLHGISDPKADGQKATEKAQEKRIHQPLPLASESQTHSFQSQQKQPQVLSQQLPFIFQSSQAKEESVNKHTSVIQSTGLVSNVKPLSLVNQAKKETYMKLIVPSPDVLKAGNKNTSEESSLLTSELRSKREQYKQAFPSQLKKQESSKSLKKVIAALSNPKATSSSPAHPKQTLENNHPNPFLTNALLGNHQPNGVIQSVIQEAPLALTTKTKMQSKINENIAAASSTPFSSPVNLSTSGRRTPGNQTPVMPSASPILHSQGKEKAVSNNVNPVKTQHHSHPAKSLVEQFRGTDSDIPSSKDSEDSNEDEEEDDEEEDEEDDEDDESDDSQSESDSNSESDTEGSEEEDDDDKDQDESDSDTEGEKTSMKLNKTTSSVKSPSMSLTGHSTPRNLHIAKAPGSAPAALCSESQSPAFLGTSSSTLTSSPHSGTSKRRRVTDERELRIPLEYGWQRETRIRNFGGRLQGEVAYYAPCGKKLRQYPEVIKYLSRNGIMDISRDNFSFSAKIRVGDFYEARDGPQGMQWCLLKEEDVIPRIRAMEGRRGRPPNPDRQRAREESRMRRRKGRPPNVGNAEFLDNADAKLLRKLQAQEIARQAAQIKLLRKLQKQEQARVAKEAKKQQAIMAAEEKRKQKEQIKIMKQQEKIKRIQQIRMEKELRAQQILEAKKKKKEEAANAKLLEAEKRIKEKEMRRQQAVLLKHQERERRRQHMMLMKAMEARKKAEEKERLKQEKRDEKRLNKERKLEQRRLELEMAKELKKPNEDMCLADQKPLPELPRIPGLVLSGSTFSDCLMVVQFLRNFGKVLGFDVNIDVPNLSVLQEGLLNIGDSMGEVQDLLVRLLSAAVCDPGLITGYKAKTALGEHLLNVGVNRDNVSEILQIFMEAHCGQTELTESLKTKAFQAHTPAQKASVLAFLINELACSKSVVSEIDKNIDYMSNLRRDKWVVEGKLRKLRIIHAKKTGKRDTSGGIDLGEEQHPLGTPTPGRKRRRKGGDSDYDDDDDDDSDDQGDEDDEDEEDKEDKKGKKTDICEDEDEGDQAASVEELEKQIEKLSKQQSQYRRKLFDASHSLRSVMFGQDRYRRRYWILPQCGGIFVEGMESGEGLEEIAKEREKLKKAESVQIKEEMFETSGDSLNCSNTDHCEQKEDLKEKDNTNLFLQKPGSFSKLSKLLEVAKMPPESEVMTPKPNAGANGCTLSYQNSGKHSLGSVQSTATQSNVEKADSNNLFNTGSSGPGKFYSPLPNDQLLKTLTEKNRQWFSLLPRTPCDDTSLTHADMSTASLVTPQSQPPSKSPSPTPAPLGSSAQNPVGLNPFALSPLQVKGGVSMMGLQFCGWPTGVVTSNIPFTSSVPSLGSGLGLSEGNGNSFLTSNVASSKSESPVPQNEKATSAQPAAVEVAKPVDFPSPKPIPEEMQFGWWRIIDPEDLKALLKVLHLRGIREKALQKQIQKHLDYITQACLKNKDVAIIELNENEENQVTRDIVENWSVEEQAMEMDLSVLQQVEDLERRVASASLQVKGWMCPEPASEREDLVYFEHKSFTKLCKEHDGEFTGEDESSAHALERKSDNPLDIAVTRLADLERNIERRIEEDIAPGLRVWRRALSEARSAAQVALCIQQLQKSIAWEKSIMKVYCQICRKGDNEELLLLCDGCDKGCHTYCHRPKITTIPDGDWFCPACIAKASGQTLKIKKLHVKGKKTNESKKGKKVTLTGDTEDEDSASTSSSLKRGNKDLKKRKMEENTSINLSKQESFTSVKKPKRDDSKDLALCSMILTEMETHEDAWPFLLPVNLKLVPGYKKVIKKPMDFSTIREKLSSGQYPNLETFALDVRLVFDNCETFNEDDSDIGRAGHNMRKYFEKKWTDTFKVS
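BAZ2B 50 nM plus b-H3(5-23)K14Ac 50 nM, PBS pH 7.4/0.01% Tween-20, 30 min RT; compound added (max 110 uM), 30 min RT; streptavidin donor/Ni-chelate acceptor beads 10 ug/mL final, 20 min dark; AlphaScreen read.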
HP1b binding inh: inhibitors of HP1-beta chromodomain binding to methylated histone tails; AlphaScreen HP1-beta / biotin-H3K9me3 peptide binding; Potency, µM (top dose mostly 114 µM), without a hit: top-dose activity change, negative = inhibition, actives largely listed as inhibitors; actives 0.56% (n = 390,000); AID 540317; also: potency is read from the fitted curve at half-maximal effect; nearly all actives have a fitted effect of over 70% in size
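HP1-beta protein (50 nM final) preincubated 30 min at room temperature with biotinylated H3(1-18)K9me3 peptide (50 nM) in PBS pH 7.4, 0.01% Tween-20, then compound added for 30 min. AlphaScreen streptavidin donor/nickel chelate acceptor beads (10 ug/mL final), 30 min dark, luminescence read.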
Active calls of the source: *; ? = inconclusive; / = no result shown; ! = a repeat was not active; [ ] = remark or other dose. Unless noted, calls follow the shape of the dose curve; as a rule, active = well fitted inhibition curve with a large enough effect; inconclusive = small, poorly fitted or top-dose-only effect; inactive = no such curve, though single readings can be large or run the other way.

SMILES	G9a inh	PI5P4K alpha inh	JMJD2A Tudor inh	L3MBTL1 block	BAZ2B block	HP1b binding inh
O=C(N/N=C/c1cccc2nccnc12)c1ccccc1O	13%	4	-13%[11.4 µM]	?	28µM*	61%
COc1ccc(OC)c(-c2nc(C(=O)NCCCN3CCOCC3)cc3c2[nH]c2ccccc23)c1	3%[12.7 µM]	-3	?	/	50µM*	19%
COc1ccc(Oc2ncc3nc(-c4ccc(F)cc4)c(=O)n(CCC#N)c3n2)cc1	-1%[0.501 µM]	/	/	/	/	/
COc1ccc(-c2cn3c(n2)sc2cc(C(=O)NCc4cccs4)ccc23)cc1	-6%[59 µM]	/	-4%	/	0%	22%
COc1ccc(NC(=O)CSc2nnc(NC(=O)Nc3ccc(OC)cc3)s2)cc1	?	/	-11%	/	-18%	33%
O=C(N/C=C\c1ccccc1)NCc1ccc(Cl)cc1Cl	25µM*	7	-13%[57.1 µM]	10%	-1%	-13%
O=C(NCC(=O)N(Cc1cccs1)C(C(=O)NC1CCCC1)c1ccncc1)c1ccco1 (stereo not drawn)	?	-3	1%	-2%[11.4 µM]	?	27%
CCn1c(C2CC(=O)N(c3cc(C)cc(C)c3)C2)nc2ccccc21 (stereo not drawn)	-35%	-1	-14%	1%	15%	18%
COC(=O)c1ccccc1NC(=O)C1=CC(c2ccc3c(c2)OCO3)=NS(=O)(=O)N1C	?	/	-8%	/	-13%	46%
COc1ccc2cc(C(c3nnnn3CC3CCCO3)N3CCOCC3)c(=O)[nH]c2c1 (stereo not drawn)	17%	/	-12%	6%	-1%	18%
O=C(NNC(=S)Nc1ccc(Cl)c(Cl)c1)c1ccccn1	/	-2	25µM*	-91%	4.5µM*	-2%
COc1cccc(NC(=O)CSc2nnc(NC(=O)NC3CCCCC3)s2)c1	-12%[59 µM]	/	-33%	/	-24%	-5%
Cc1ccc(-n2c(C)cc(/C=C3\NC(=O)NC3=O)c2C)c(C)c1	?	?	35µM*	-7%	40µM*	?
Cc1ccc(CSc2nnc3[nH]c(=O)cc(C)n23)cc1	2%[59 µM]	/	-14%	/	4%	40%
N#CC1=C(N)NC(SCC(=O)O)=C(C#N)C12CCCC2	35µM*	-26	-14%	-4%	10%	9%
Cc1nn(-c2ccccc2)c(C)c1/C=N/N1CCN(c2ccccn2)CC1	?	2	?	?	45µM*	?
S=c1[nH]nc(CN2CCCCC2)n1Cc1ccccc1	22µM*	-19	13µM*	/	-23%	21%
Cc1cc(C)cc(NC(=O)Nc2c[nH]c(=O)[nH]c2=O)c1	-7%[59 µM]	/	-17%	/	-15%	58%
COc1ccc(Br)cc1CNCCSc1nnnn1C	56µM*	-7	-25%	5%	-7%	8%
CCc1ccc(Oc2c(C(F)(F)F)oc3c(CN4CCN(C)CC4)c(O)ccc3c2=O)cc1	-2%[59 µM]	/	-18%	/	-17%	25%
Cc1ccc(-c2ccc(C3C(C#N)=C(N)Oc4n[nH]c(C)c43)o2)cc1 (stereo not drawn)	?	/	?	-12%	?	?
Cc1cc(N2C(=O)C(O)=C(C(=O)c3ccc(C)o3)C2c2ccc([N+](=O)[O-])cc2)no1 (stereo not drawn)	45µM*	-9	-21%	/	-29%	16%
CC12CCC=CC1C(c1ccc(F)c(/C=C/c3ccccc3)c1)N(Cc1ccccc1)C2=O (stereo not drawn)	/	/	-14%	/	/	22%
CCOC(=O)/C(=N\Nc1ccccc1Cl)N(C)C1CCCCC1	10µM*	1	-30%	/	-30%	13%
Cc1cc(C)cc(Cn2ncc3c4sc(C)cc4n(C)c3c2=O)c1	/	/	-27%	/	/	/
SMILES	G9a inh	PI5P4K alpha inh	JMJD2A Tudor inh	L3MBTL1 block	BAZ2B block	HP1b binding inh
O=C(Nc1ccc2c(c1)CCC2)c1ccc(F)cc1	-6%	10	-5%	19%	3%	34%
CCn1c(-c2ccc(C(C)(C)C)cc2)n[nH]c1=S	0.56µM*	-14	45µM*	-1%	3%	-4%
COc1ccccc1OCCCCNC(C)(C)C	4%[59 µM]	/	-11%	2%	/	8%
COc1ccc(C(=O)CC2(O)C(=O)Nc3c(C)cccc32)c(OC)c1OC (stereo not drawn)	2%[59 µM]	/	4%	/	8%	24%[57 µM]
N#C/C(=C\c1ccc(F)cc1)C(=O)NCC1CCCO1 (stereo not drawn)	?	/	-10%	/	1%	32%
O=c1[nH]c2ccc(NCc3ccc(-c4cccc(Cl)c4)o3)cc2[nH]1	?	/	-28%	/	-10%	18%
COCCNC(=S)N/N=C/c1c2ccccc2cc2ccccc12	79µM*	-1	16%	/	2%	93%
COc1ccccc1CNS(=O)(=O)c1ccc(-c2cnc(C3CC3)o2)cc1	7%[59 µM]	2	-36%	/	89µM*!	2%[57 µM]
COC(=O)c1c(NC(=O)CN2C(=O)NC3(CCC(C)CC3)C2=O)sc2c1CCC2 (stereo not drawn)	-5%[12.7 µM]	4	-4%	-3%	9%	34%
CCN(CC)CCN(C(=O)c1c(F)cccc1F)c1nc2cc(C)cc(C)c2s1	56µM*	1	?	/	/	26%
Fc1cccc(NCc2ccccc2-c2nnc(-c3ccccc3Cl)o2)c1	35%[59 µM]	/	-2%	/	32%	74%
CCOc1ccc(CCNCc2c(C(=O)O)c(C)n(Cc3ccccc3F)c2C)cc1	-8%[59 µM]	/	-31%	/	?	-4%
Cc1ccc(S(=O)(=O)N2CCCCC2C(=O)NCc2ccco2)cc1 (stereo not drawn)	28µM*	-13	-22%	-9%	-32%	-8%
COc1ccc2c(c1)c1c(c(=O)n(-c3cccc(C)c3)c(=O)n1CC(=O)NCC1CCCO1)n2C (stereo not drawn)	-4%[59 µM]	/	-7%	/	-13%	17%
N#CCc1nc2ccc(S(=O)(=O)N3CCOCC3)cc2s1	-29%	-64*	-26%	-14%	-21%	24%
CCc1nn(CC(=O)NC(C)CC)c(=O)c2cc3c(OC)cccc3n12 (stereo not drawn)	43%[59 µM]	/	-17%	/	26%	75%
O=C(C[n+]1ccccc1)Nc1c(Cl)cc(Cl)cc1Cl	/	13	-8%	11µM*	35µM*	25%
c1ccc2c(CN3CCSCC3)cccc2c1	-5%[0.501 µM]	-2	20µM*	-8%[2.29 µM]	?	?
O=C(CCc1ccccc1)NNC(=S)NC(=O)c1ccccc1	4.5µM*	/	28µM*	-2%	2%[57.1 µM]	-4%
N#Cc1c(N)oc(-c2ccc3c(c2)OCO3)c1-c1ccc2c(c1)OCO2	50µM*	?	-32%	/	?	2%
O=C(COC(=O)CCc1nc2ccccc2s1)Nc1cccc(S(=O)(=O)N2CCOCC2)c1	?	0	-3%	/	9%	16%
CC(C)(C)c1cc(/C=N/O)cc(C(C)(C)C)c1O	-7%	-3	-11%	-5%	-16%	34%
COc1cccc(/C=C/c2[nH]c(=O)[nH]c(=O)c2[N+](=O)[O-])c1O	?	-90*	-12%	/	-8%	-13%
CN(C)c1ccc(C(C(=O)NCC2CCCO2)N(C(=O)c2snc(C(N)=O)c2N)c2ccccc2)cc1 (stereo not drawn)	-10%	0	-6%	/	-1%	28%

From PubChem
